Here are results for 14 compounds from PubChem BioAssay.

Usually inhibition stands for the drop in the measured response relative to a control, in per cent.

For assay [1], the system named is TRPC4 beta (transient receptor potential cation channel C4), mouse. Description: activators of mouse TRPC4 channel, confirmation, cell-based, Fluo4 calcium, HEK293 TRPC4beta/mu-opioid, duplicates, 10 µM (AID 2426;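 active means fluorescence ratio normalized to control raised more than 50% in primary screen plus both repeat runs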). The settings on record: Fluo4 calcium fluorescence, at 10 µM; active compounds read high.
The subject of assay [2] is transient receptor potential cation channel C4 beta (TRPC4), mouse. The experiment in a line: activators of mouse TRPC4 channel, confirmation, cell-based, second round, Fluo4, HEK293 TRPC4beta/mu-opioid, 1 µM (AID 2461;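 active means primary screen active and over 50% activation in each of two duplicate runs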). The settings on record: Fluo4 calcium fluorescence, at 1 µM; active compounds read high.
In assay [3] the test system is TRPC4 (transient receptor potential cation channel C4 beta), mouse. The experiment in a line: positive allosteric modulators of mouse TRPC4, confirmation, cell-based, second round, Fluo-4, HEK293 TRPC4beta/mu-opioid, 1 µM (AID 2554). The conditions noted are these: DAMGO EC20, Fluo-4 calcium flux, at 1 µM; active compounds read high. In general terms: Calcium flux is commonly read through the fluorescence of an indicator in the cells.

For assay [4], the system named is TRPC4 beta (transient receptor potential cation channel C4), mouse. Description: positive allosteric modulators of mouse TRPC4, confirmation, cell-based, Fluo-4, HEK293 TRPC4beta/mu-opioid (AID 2555;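 active means primary screen hit whose calcium fluorescence ratio, in both repeats, exceeds the weak agonist control mean by 3 SD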). The conditions noted are these: DAMGO EC20, Fluo-4 calcium flux, at 10 µM; active compounds read high.
In assay [5] the target is Short transient receptor potential channel 4 (Mus musculus) (UniProt Q9QUQ5). Description: inhibitors of mouse TRPC4 channel, confirmation, cell-based, Fluo4, HEK293 TRPC4beta/mu-opioid (AID 2636;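 active means calcium signal cut by more than 3 SD below the full-agonist control yet still positive, in both repeats and the earlier primary screen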). The conditions noted are these: DAMGO, Fluo4 calcium flux, at 10 µM; active compounds read high.
Chain of Short transient receptor potential channel 4 (Mus musculus) (Q9QUQ5 whole entry, looked up): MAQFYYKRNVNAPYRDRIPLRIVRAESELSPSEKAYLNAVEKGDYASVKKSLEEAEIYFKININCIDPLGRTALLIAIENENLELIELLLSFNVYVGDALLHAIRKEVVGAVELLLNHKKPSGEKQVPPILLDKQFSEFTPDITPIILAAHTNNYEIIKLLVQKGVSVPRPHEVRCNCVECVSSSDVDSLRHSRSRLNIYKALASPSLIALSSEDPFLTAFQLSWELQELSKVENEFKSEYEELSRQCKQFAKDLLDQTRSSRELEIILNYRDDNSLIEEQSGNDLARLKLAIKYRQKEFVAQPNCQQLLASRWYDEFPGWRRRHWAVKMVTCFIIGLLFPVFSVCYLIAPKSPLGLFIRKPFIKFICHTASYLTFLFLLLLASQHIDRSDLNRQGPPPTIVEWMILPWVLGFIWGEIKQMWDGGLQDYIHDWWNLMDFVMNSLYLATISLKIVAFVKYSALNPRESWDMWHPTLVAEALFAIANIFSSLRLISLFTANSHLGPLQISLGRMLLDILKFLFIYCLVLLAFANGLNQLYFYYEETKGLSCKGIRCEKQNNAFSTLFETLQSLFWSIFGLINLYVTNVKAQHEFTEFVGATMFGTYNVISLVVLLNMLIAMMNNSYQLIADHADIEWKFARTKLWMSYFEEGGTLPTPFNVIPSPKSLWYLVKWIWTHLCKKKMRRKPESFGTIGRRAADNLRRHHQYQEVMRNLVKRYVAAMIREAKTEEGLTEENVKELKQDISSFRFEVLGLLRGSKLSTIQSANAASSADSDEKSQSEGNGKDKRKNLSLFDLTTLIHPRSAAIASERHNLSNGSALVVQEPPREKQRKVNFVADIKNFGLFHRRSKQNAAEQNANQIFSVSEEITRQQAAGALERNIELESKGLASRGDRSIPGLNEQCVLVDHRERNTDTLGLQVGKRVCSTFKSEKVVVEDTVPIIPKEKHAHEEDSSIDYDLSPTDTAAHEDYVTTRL
The target is the same in assay [6]. Description: inhibitors of mouse TRPC4 channel, confirmation, cell-based, second round, Fluo4, HEK293 TRPC4beta/mu-opioid, 1 µM (AID 2637;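 active means calcium signal ratio cut to more than 3 SD under the fully stimulated control mean yet still positive, in both repeats and the primary screen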). The conditions noted are these: Fluo4 calcium flux, DAMGO, at 1 µM; active compounds read high.
The target is the same in assay [7]. Description: mouse TRPC4 channel activators, dose response, cell-based, HEK293 TRPC4/mu-opioid, Fluo-4 calcium (AID 434937;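 active means primary screen activator hit with a dose response curve and TRPC4 channel activation at any tested dose; inactive means no activation, no dose response, or not a primary hit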).
The target is the same in assay [8]. The experiment in a line: TRPC4 positive allosteric modulators, dose response, cell-based, HEK293 TRPC4/mu-opioid, Fluo-4 calcium, EC20 DAMGO (AID 434941;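 active means earlier screen potentiator hit that boosts the TRPC4 ion channel at some dose, with a dose response; inactive means no potentiation, no dose response, or not a prior hit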;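 further: calcium entry triggered by an EC20 dose of DAMGO at the co-expressed mu-opioid receptor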).
Assay [9] shares this target. The experiment in a line: mouse TRPC4 channel inhibitors, dose response, cell-based, HEK293 TRPC4/mu-opioid, Fluo-4 calcium (AID 434942;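 active means primary screen inhibitor hit that blocks the TRPC4 channel at some tested dose, yielding a dose curve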).
Assay [10] has as its target Short transient receptor potential channel 6 (Mus musculus) (UniProt Q61143). Description: inhibition of mouse TRPC6 channel, confirmation, selectivity assay for TRPC4 inhibitor project, cell-based, HEK293, membrane potential dye, duplicate (AID 434948;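 active means active in primary screen and both duplicates, each dropping signal beyond three positive-control SD with fluorescence still positive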). The conditions noted are these: HEK293 TRPC6, membrane potential dye fluorescence, at 10 µM, stimulated with maximal-effect acetylcholine; active compounds read high.

Assay [11] shares this target. Description: activation of mouse TRPC6 channel, confirmation, selectivity assay for TRPC4 activator project, cell-based, HEK293, membrane potential dye, duplicate (AID 434950;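 active means membrane potential signal rise above negative control mean plus 3 SD in both duplicates, also active in the earlier TRPC4 screen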;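 on activation: 0% = buffer only wells and 100% = acetylcholine maximal-effect wells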). The settings on record: HEK293 TRPC6, membrane potential fluorescence, at 10 µM; active compounds read high.
For assay [12] the target is unchanged. The experiment in a line: TRPC6 potentiation by TRPC4 potentiator hits, confirmation, selectivity assay for TRPC4 potentiator project, HEK293 cells, membrane potential dye, duplicate (AID 434952;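 active means compound raising the membrane signal above positive-control mean plus 3 SD in both repeats, and a primary screen hit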). The settings on record: HEK293 TRPC6, membrane potential dye fluorescence, at 10 µM, maximal acetylcholine added after compound; active compounds read high.
Assay [13] has as its target Short transient receptor potential channel 4 (Mus musculus) (UniProt Q9QUQ5). The experiment in a line: calcium flux activators in TRPC4/5HT1a cells, counter-screen for TRPC4 activator project, cell-based, second counter screen, HEK293 TRPC4/5HT1a, Fluo-4 (AID 434977;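 active means calcium signal rise above buffer-control mean plus 5 SD in both duplicates, and also a hit in the primary screen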;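 on activation: plate controls were assay buffer for no effect and maximal serotonin response for full effect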). The settings on record: Fluo-4 calcium flux, at 10 µM; active compounds read high.
Assay [14] is described as follows: calcium flux inhibitors in TRPC4/5HT1a cells, confirmation, counter-screen for TRPC4 inhibitor project, cell-based, second counter screen, HEK293 TRPC4/5HT1a, Fluo-4 (AID 434978;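 active means primary screen active whose calcium signal fell more than 3 SD beyond the full-serotonin control mean in both duplicate plates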;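 further: serotonin given first at submaximal then at maximal dose after compound preincubation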). The conditions noted are these: Fluo-4 calcium flux, at 10 µM, serotonin added to trigger calcium flux; active compounds read high.
Assay [15] concerns TRPC4 (mouse), co-expressed with 5HT1a in HEK293. Description: calcium flux potentiators in TRPC4/5HT1a cells, confirmation, counter-screen for TRPC4 potentiator project, cell-based, second counter screen, HEK293 TRPC4/5HT1a, Fluo-4 (AID 434979;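 active means signal rise over 3 SD above mean of control wells given weak agonist, in both repeats and first screen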). The settings on record: Fluo-4 calcium flux, at 10 µM, serotonin added at its EC20 dose; active compounds read high.
The nature of assay [16]: calcium flux activation in mu-opioid HEK293 cells, confirmation, counter-screen for TRPC4 activator project, cell-based, HEK293 mu-opioid receptor line (AID 449723;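 active means hit in primary screen, with calcium signal over 5 SD above buffer well mean in both duplicates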;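 further: counter screen cells carry the mu-opioid receptor alone and lack TRPC4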). The conditions noted are these: Fluo-4 calcium fluorescence, at 10 µM; active compounds read high.
A short description of assay [17]: calcium flux enhancement in mu-opioid HEK293 cells, confirmation, counter-screen for TRPC4 allosteric potentiator project, cell-based, HEK293 mu-opioid receptor line (AID 449724;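 active means calcium signal rise more than 3 SD above the low-dose agonist control mean, in both duplicate plates and the primary screen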;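 further: HEK293 cells carrying mu-opioid receptor only with no TRPC4 channel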). The settings on record: Fluo-4 calcium flux, at 10 µM, compound added before EC20 DAMGO stimulus; active compounds read high.

For some of these results: Entries with a potency or affinity are not part of this list. Active and inactive are the calls of the source.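 How the source made its calls, unless noted: active means primary screen hit whose fluorescence ratio, in both repeats, exceeds the weak agonist control mean by 3 SD; inactive means the rest.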

Chain of Short transient receptor potential channel 6 (Mus musculus) (Q61143 whole entry, looked up): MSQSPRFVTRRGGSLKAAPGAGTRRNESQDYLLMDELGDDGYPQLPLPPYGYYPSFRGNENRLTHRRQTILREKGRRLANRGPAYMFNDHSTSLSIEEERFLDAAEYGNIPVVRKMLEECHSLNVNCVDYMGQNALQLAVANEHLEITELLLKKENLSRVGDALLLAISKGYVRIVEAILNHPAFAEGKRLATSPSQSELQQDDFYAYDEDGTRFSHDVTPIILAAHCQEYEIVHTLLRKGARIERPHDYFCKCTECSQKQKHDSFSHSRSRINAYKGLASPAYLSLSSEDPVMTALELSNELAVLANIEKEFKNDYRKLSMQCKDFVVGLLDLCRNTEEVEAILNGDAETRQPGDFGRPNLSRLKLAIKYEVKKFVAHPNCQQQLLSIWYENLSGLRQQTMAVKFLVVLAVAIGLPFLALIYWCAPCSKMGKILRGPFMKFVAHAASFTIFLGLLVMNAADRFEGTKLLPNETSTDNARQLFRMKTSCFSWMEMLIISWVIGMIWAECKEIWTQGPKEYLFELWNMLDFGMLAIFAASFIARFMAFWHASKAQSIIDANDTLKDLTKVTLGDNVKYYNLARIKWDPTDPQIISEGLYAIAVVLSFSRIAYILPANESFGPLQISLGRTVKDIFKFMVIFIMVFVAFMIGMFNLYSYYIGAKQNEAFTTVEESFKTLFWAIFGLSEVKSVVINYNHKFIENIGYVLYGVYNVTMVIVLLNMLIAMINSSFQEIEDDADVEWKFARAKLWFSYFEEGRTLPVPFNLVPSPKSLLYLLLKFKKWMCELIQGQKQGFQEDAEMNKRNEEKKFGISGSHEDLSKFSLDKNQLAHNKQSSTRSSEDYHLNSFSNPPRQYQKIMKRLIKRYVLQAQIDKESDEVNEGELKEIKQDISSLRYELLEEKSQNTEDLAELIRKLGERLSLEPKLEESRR

Regarding `NCC(c1ccc(Cl)cc1Cl)c1c[nH]c2ccccc12` (stereo not drawn), the result in [1], in [2], in [3], in assay [4], in [5] and in [6] was inactive. Moreover, the result in [7], in [8], in [9], in assay [10], in assay [11] and in assay [12] was inactive. The outcome in [13], in assay [14], in [16] and in assay [17] was inactive. For the same compound, the potentiation in [15] was 18.9% (active).

As to `CC(C)(C)c1ccccc1OCCCCCn1ccnc1`, the outcome in assay [1], in assay [2], in assay [3], in [4], in assay [5] and in assay [6] was inactive. Moreover, the result in [7], in assay [8], in assay [9], in assay [10], in [11] and in [12] was inactive. Also, the outcome in assay [13], in [14], in assay [15], in assay [16] and in assay [17] was inactive.

For `NC(=O)c1ccc(Oc2ccc3c(c2)CCC3)c([N+](=O)[O-])c1`, the outcome in [1], in assay [2], in assay [3], in assay [5], in [6] and in assay [7] was inactive. Besides, the outcome in assay [8], in assay [9], in assay [10], in assay [11], in assay [12] and in assay [13] was inactive. The outcome in [14], in assay [16] and in assay [17] was inactive. For the same compound, the potentiation was 42% (active) in assay [4] and 84.5% (active) in assay [15].

For `CC(=O)Nc1nc2ccc(S(=O)(=O)N3CCCCC3)cc2s1`, the result in assay [1], in assay [2], in assay [3], in assay [4], in [5] and in assay [6] was inactive. In addition, the outcome in assay [7], in [8], in assay [9], in assay [10], in assay [11] and in [12] was inactive. Besides, the result in assay [13], in [14], in assay [15], in [16] and in [17] was inactive.

`CCOc1cc(N(CC)CC)ccc1/C=C(/C#N)c1nc2ccccc2[nH]1`: the result in assay [1], in assay [2], in assay [3], in assay [4], in assay [5] and in [6] was inactive. The outcome in assay [7], in assay [8], in [9], in [10], in [12] and in assay [14] was inactive. Further, the outcome in assay [15] and in assay [17] was inactive. For the same compound, the results for the activation in [11], in assay [13] and in [16] were 86% (active), 16.9% (active) and 31.5% (active), respectively.

`O=C(COC(=O)c1nc(Cl)ccc1Cl)c1ccccc1Cl`: the result in assay [1], in assay [2], in [3], in assay [4], in assay [5] and in [6] was inactive. Besides, the outcome in assay [7], in assay [8], in assay [9], in assay [10], in assay [11] and in [12] was inactive. Moreover, the outcome in assay [13], in [14], in assay [15], in [16] and in assay [17] was inactive.

Consider `CCOc1cc(S(=O)(=O)N2CCN(C(=O)c3ccco3)CC2)ccc1F`, for which the outcome in [1], in assay [2], in assay [3], in assay [5], in [6] and in assay [7] was inactive. In addition, the result in [8], in assay [9], in assay [10], in [11], in assay [12] and in [13] was inactive. In addition, the outcome in [14], in assay [16] and in assay [17] was inactive. The results for the potentiation in [4] and in assay [15] were 12% (active) and 32% (active), respectively.

In the case of `NC(=O)c1ccc(N2CCN(c3ncc(C(F)(F)F)cc3Cl)CC2)cc1`, the outcome in assay [1], in assay [2], in [3], in assay [4], in assay [5] and in assay [6] was inactive. The result in assay [7], in assay [8], in [9], in assay [10], in assay [11] and in [12] was inactive. Moreover, the result in [13], in assay [14], in assay [16] and in [17] was inactive. Moreover, the potentiation in assay [15] was 11.9% (active).

Regarding `Cc1cc(Nc2ccc3c(c2)OCCO3)c2ccccc2n1`, the outcome in assay [1], in assay [2], in assay [3], in assay [4], in assay [5] and in assay [6] was inactive. The result in [7], in assay [8], in [9], in [10], in assay [11] and in [12] was inactive. Moreover, the result in [13], in assay [14], in [15], in [16] and in assay [17] was inactive.

For the compound `CN1CCN(c2ccc(Cl)cc2NC(=O)CC2OC(=O)c3ccccc32)CC1` (stereo not drawn), the outcome in [1], in [2], in assay [5], in assay [6], in [7] and in assay [8] was inactive. Moreover, the outcome in [9], in [10], in [11], in assay [12], in [13] and in assay [14] was inactive. In addition, the result in assay [16] and in assay [17] was inactive. Moreover, the values for the potentiation in assay [3], in assay [4] and in assay [15] were 33% (active), 33% (active) and 24.4% (active), respectively.

In the case of `O=C(CN1CCCN(S(=O)(=O)c2ccc(F)cc2)CC1)Nc1ccccc1Br`, the result in assay [1], in [2], in assay [3], in assay [4], in assay [6] and in assay [7] was inactive. For the same compound, the outcome in assay [8], in [9], in [10], in assay [11], in assay [12] and in assay [13] was inactive. Further, the outcome in assay [14], in assay [15], in assay [16] and in [17] was inactive. In addition, in [5], the inhibition is 70% (active).

For `COc1ccc(C(=O)Nc2ccccc2N2CCN(C(=O)c3ccccc3)CC2)cc1Br`, the result in [1], in assay [2], in [3], in assay [4], in assay [6] and in assay [7] was inactive. Also, the result in assay [8], in [9], in assay [10], in assay [11], in assay [12] and in [13] was inactive. Moreover, the result in assay [14], in assay [15], in assay [16] and in assay [17] was inactive. Further, the inhibition in assay [5] is 75% (active).

As to `CCOC(=O)C1CCCN(C(=O)CCCn2nnnc2CN2CCOCC2)C1` (stereo not drawn), the result in [1], in assay [2], in assay [3], in assay [4], in [5] and in [6] was inactive. Also, the result in assay [7], in assay [8], in assay [9], in [10], in [11] and in assay [12] was inactive. In addition, the result in assay [13], in assay [14], in assay [16] and in assay [17] was inactive. The potentiation in [15] is 13.4% (active).

For `O=[N+]([O-])c1ccc2c(c1)C=C1CCCCC1(N1CCCC1)O2` (stereo not drawn), the outcome in [1], in [2], in assay [3], in assay [4], in assay [5] and in assay [6] was inactive. The outcome in assay [7], in assay [8], in assay [9], in assay [10], in [11] and in assay [12] was inactive. Moreover, the outcome in assay [13], in assay [14], in [15], in assay [16] and in [17] was inactive.
